# Screening data: PubChem BioAssay, National Center for Advancing Translational Sciences (NCATS)
# This is a sample that favours compounds with a hit; in the whole collection about 3% have one here.
# KAT2A inh: blocks human GCN5L2 histone acetyltransferase; Potency, µM (series often up to 58.9 µM), without a hit: at the top dose activity change, negative = inhibition, hits mostly inhibitors; GCN5L2 HAT assay, ThioGlo1 CoA-SH fluorescence; 390,000 compounds, 0.21% hits; Q92830
#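 Preincubate 20nM GCN5L2 with compound 15 min, RT → add 50uM ThioGlo1 + 75uM H3(1-25) + 70uM acetyl-CoA → read fluorescence 0 and 20 min. Primary qHTS; fluorescent artifacts likely.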
# ALOX12 inh: blocks human arachidonate 12S-lipoxygenase; P18054; purified 12hLO, xylenol orange hydroperoxide absorbance; Potency, µM (titrated, usually from 108 µM), for inactives: top-dose activity change, negative = inhibition, most hits filed as inhibitors; 580,000 compounds, 1.1% hits; AID 1671190
#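 Hydroperoxide product was detected by ferrous iron/xylenol orange as the 573 to 405 nm absorbance ratio. Arachidonic acid at 40 uM (final) was turned over for 30 min at room temperature by 150 nM human 12hLO, pH 7.0 Hepes buffer, after 15 min compound preincubation.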
# PLK1 PBD block: inhibitors of human PLK1 polo-box domain binding; Plk1 PBD binding of FITC phosphopeptide, fluorescence polarization; Potency, µM, inactives show max response, negative = inhibition, hits mostly inhibitors; 360,000 compounds, 2.8% hits; AID 720504; further: series mostly up to about 57 µM; nearly all actives have a fitted effect of over 65% in size
# VDR inhibitor: vitamin D3 receptor (human) inhibition. VDR-SRC2-3 peptide fluorescence polarization, 2 h. Potency, µM, without a hit: max response, negative = inhibition, hits mostly inhibitors. 400,000 compounds, 0.93% hits. AID 504847. P11473
# Target sequence (P11473 whole entry, looked up): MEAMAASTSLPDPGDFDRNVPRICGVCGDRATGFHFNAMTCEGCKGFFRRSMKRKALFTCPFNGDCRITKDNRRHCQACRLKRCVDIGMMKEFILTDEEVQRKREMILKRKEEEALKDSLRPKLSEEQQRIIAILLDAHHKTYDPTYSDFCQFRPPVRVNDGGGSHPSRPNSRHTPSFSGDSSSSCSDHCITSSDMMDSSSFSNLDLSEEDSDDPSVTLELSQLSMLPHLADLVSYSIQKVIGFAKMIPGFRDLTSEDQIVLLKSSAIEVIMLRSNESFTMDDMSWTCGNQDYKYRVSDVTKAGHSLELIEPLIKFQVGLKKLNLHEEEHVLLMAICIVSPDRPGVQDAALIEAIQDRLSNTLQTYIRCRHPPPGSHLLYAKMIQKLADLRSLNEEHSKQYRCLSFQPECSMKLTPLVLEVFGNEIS
#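 Compounds are added to VDR with labelled SRC2-3 coactivator peptide and held 2 h at room temperature. Inhibition of the VDR–peptide interaction is then read as a change in fluorescence polarization.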
# Numbers without * were called inactive; ? = inconclusive; / = no result given; [ ] = remark or other dose. The call rests on the fitted dose curve; in most records, active means well fitted curve in the direction sought with a large enough effect; inconclusive means small, poorly fitted or top-dose-only effect, or another doubt; inactive means no such curve, though single readings can be large; an effect the other way counts as inactive or inconclusive. On the % scale 0 is the no-effect control and ±100 the full control effect; potency means the concentration at half of the fitted maximal effect.
SMILES,KAT2A inh,ALOX12 inh,PLK1 PBD block,VDR inhibitor
CC(C)c1ccc(S(=O)(=O)/N=C2/C=C(Sc3ncn[nH]3)C(=O)c3ccccc32)cc1,?,/,1.5µM*,10µM*
O=C(NCCOc1ccccc1)C1CCCCC1,-12%,-1%,4%,-5%
c1ccc(-c2ccc(CNCC3CCCO3)cc2)cc1 (stereo not given),/,1%,/,/
CCc1ccc2oc(-c3ccc(N)cc3O)nc2c1,/,8%,/,/
Cc1c(NC(=O)CSc2n[nH]c(=O)n2-c2ccccc2)c(=O)n(-c2ccccc2)n1C,-8%,-7%,27µM*,?
CCn1c(N)c(C(=O)NCc2cccnc2)sc1=S,-10%,-29%,-27%,-5%
Oc1ccccc1C=NNC(=S)Nc1ccc(F)cc1,/,?,-5%,11%
COc1ccc(/C=C2\N=C(C)OC2=O)cc1OC,1%,-4%,-19%,?
COC(=O)c1ccc(NC(=O)COC(=O)CSc2nc(C)cc(C)n2)cc1,0.71µM*,-3%,-8%,0%
CC(=O)NC1=NN(C(C)=O)C(c2ccccc2)S1 (stereo not given),-10%,-12%,4.7µM*,?
CNC(=O)c1ccc(Nc2cc(Nc3ccccc3S(=O)(=O)C(C)C)c3cc[nH]c3n2)nc1,/,0.97µM*,/,/
Cc1[nH]c2ccccc2c1C(=O)C(C)Oc1ccccc1F (stereo not given),/,-10%,/,/
CCOC(=O)c1c(C)n(C)c2ccc(O)c(CN3CCC(C)CC3)c12,-17%,/,-3%,89µM*
O=C1C(n2ccc3ccccc32)c2ccccc2N1Cc1ccc(C(F)(F)F)cc1 (stereo not given),/,32µM*,/,/
O=C(O)Cn1cc2c(n1)CCCC2,1%,20µM*,2%,15%
Cc1ccc(S(=O)(=O)N2CCN(C(=O)COc3ccc(NC(=O)c4ccco4)cc3)CC2)cc1,-5%,83%,17µM*,-24%
O=C1Nc2ccccc2CC12CCN(Cc1ccc(C(F)(F)F)cc1)CC2,/,-5%,/,/
CCCC(=O)OCCC(C)CCC=C(C)C (stereo not given),/,135%[176 µM],/,/
Cn1cc(CC(=O)NCc2cn3ccccc3n2)c2ccccc21,/,21%,/,/
COc1ccccc1-n1cnnc1SCC(=O)NC(C)c1cccc2ccccc12 (stereo not given),/,2%,/,/
Cn1c(=O)c2c(nc(N3CCN(C(=O)c4ccccc4)CC3)n2Cc2ccccc2)n(C)c1=O,/,0%,/,/
COc1cc(NC(=O)CSCc2ccc(Cl)cc2)c(C(=O)O)cc1OC,-2%,-43%,0%,-11%
Cc1ccc(CCC(=O)Nc2cccc3cccnc23)c(C)c1,/,8%,/,/
O=C(Cn1sc2ccccc2c1=O)Nc1ccc(F)cc1,/,-111%,3µM*,/
O=C(CCN1CCc2ccccc2C1)c1ccc2c(c1)OCCO2,-3%,/,24µM*,?
SMILES,KAT2A inh,ALOX12 inh,PLK1 PBD block,VDR inhibitor
COc1cccc(NC(=O)Cc2csc(COc3cccc(C)c3)n2)c1,-16%,-30%,/,1%
CCCN(CCC)Cc1cc(=O)oc2cc(OC)c(Cl)cc12,/,32µM*,0%,/
Cc1c(Cl)sn(-c2ccc(Cl)cc2)c1=O,10µM*,4.5µM*,2.7µM*,45µM*
COCCN(CCOC)Cc1cc(=O)oc2cc(C)c(C)cc12,/,14µM*,-10%,/
COc1ccc(-c2cc3c(nn2)-c2ccccc2C3=O)cc1,-4%,8%,24µM*,79µM*
Cc1cc(F)ccc1S(=O)(=O)Nc1ncnc2sccc12,-3%,-8%,21µM*,-10%
COCCCNC(=O)C1CCN(S(=O)(=O)c2ccc3c(ccn3C)c2)CC1,/,11%,/,/
COc1cc(C(=O)Oc2cc(C)cc(C)c2)cc(OC)c1OC,-1%,-12%,2%,14%
Cc1cccc(-c2ocnc2C(=O)Nc2cc(C)ccc2C)c1,/,-12%,/,/
S=c1nc(-c2ccco2)[nH][nH]1,?,6.3µM*,-15%,2%
CC(C)(C)NC(=O)C(c1ccncc1)N(C(=O)Cn1nnc(-c2ccc(F)cc2)n1)c1ccccc1 (stereo not given),0%,-5%,27µM*,?
CC(C)CN(Cc1c(O)ccc2ccccc12)CC(C)C,-8%,40µM*,?,-22%
O=C(Nc1cn[nH]c1)C1CCN(c2ccc(Cl)nn2)CC1,/,-26%,/,/
CCCCCn1nc(C(=O)Nc2cccc(Br)c2)c2ccccc2c1=O,/,-4%,/,/
Cc1cc2oc(=O)cc(CSc3nncs3)c2cc1C,/,-1%,/,/
CCC(c1nnnn1Cc1cccs1)N1CCN(C2CCCC2)CC1 (stereo not given),5%,?,-4%,2%
Cc1nn(-c2ccc(F)cc2)c2sc(C(=O)OCC(=O)Nc3ccccc3OC(F)F)cc12,/,-29%,/,/
COc1ccc(NC(=O)/C(Cl)=C(/Cl)S(=O)(=O)Cc2ccccc2)cn1,-1%,?,5.3µM*,35µM*
CC(=O)Nc1ccc(S(=O)(=O)NC(C)C(=O)NC(C)c2ccccc2)cc1 (stereo not given),-5%,1%,12µM*,-29%
Cc1ccc(C)c(N2CCN(CC3CCCCC3)CC2)c1,-4%,4.5µM*,0%,6%
COc1ccc(CNC(=O)CCCSc2ccccc2)cc1,2%,-4%,1%,2%
O=C1CC(N(O)C2CC(=O)N(Cc3ccccc3)C2=O)C(=O)N1Cc1ccccc1 (stereo not given),-4%,-3%,24µM*,?
CCOC(=O)c1c(C)[nH]c(C(=O)COC(=O)c2ccc(F)c(S(=O)(=O)N3CCOCC3)c2)c1C,-1%,6%,27µM*,-6%
